Screening data deposited in PubChem by several laboratories.
ALR H2O2 inh: inhibitors of human sulfhydryl oxidase ALR | actives 3.8% (n = 290,000) | purified ALR, DTT oxidation, H2O2 HRP-luminol luminescence | inhibition, % (test concentration not listed) | AID 485317;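 active = mean replicate inhibition above about 79%, with every replicate also reaching it, limit read from the data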
Target sequence (P55789 whole entry, looked up): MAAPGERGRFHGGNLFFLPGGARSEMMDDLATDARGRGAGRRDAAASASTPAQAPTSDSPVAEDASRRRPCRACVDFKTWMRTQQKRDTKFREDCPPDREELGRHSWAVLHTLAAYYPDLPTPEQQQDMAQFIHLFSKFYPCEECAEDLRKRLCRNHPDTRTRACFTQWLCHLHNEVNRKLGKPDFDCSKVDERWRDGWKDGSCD
NTR1 ag: agonists of human neurotensin receptor NTR1; P30989; NTR1-U2OS beta-arrestin-GFP spot imaging, agonist mode; activation, % at 20 µM; actives 0.17% (n = 330,000);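 active = activation at or above 40% of the spot to cytoplasm intensity ratio, with at least 20 cells analyzed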;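 note: 0% = DMSO without peptide and 100% = 100 nM NTR1 peptide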
Target sequence (P30989 whole entry, looked up): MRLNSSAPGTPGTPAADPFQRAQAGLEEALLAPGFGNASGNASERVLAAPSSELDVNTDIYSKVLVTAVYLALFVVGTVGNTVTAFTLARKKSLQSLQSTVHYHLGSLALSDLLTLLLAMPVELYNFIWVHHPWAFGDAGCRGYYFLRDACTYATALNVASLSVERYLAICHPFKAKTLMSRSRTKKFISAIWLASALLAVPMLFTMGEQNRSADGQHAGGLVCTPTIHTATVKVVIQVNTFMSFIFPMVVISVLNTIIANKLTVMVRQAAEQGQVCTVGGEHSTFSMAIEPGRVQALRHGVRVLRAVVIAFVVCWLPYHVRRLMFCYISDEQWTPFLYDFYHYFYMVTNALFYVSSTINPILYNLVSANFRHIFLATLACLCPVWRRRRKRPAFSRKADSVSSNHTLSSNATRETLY
UBC9 SUMO inh: SUMOylation inhibition; AID 2006; actives 0.36% (n = 290,000); inhibition, % at 35 µM; HTRF SUMOylation assay, SAE1/SAE2 + UBC9, in vitro; P63279; in the data active = inhibition above about 50%, passing the limit was not always enough
H9c2 protect: modulators protecting cardiomyocytes from myocardial damage; H9c2 cardiomyocytes, H2O2 injury protection, ATPLite, 2 h; protection from H2O2 cell death, % at 20 µM; actives 0.63% (n = 360,000); AID 588492;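 active = compounds giving at least 50% protection of heart cells from peroxide-induced death in the single-dose screen, raw or plate-pattern-corrected value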;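 note: 0% = DMSO wells with peroxide and 100% = DMSO wells without peroxide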
Active calls of the source: *; x = not tested or not shown. Most compounds without a hit are left out; they make up all but 3.9% or so of the library.

SMILES | ALR H2O2 inh | NTR1 ag | UBC9 SUMO inh | H9c2 protect
O=C1CC(N2CCN(c3ccc(O)cc3)CC2)C(=O)N1c1ccc2c(c1)OCO2 (stereo not given) | 99* | 0 | 16 | 6
O=C(OCC(=O)N1CCN(C(=O)c2ccco2)CC1)c1cc(-c2ccc(Cl)c(Cl)c2Cl)nc2ccccc12 | x | 1 | -36 | 0
Cc1cc(C)n(-c2ccc3cccc(NS(C)(=O)=O)c3n2)n1 | -4 | -2 | -88 | 88*
Nc1c(C(=O)Nc2ccccc2)sc2nc(-c3ccco3)ccc12 | -10 | -2 | 58* | 29
COc1ccc(NC2CCCN(C(=O)CCc3ccccc3F)C2)cc1 (stereo not given) | 100* | 0 | 9 | -1
NS(=O)(=O)c1ccc(NC(=O)COC(=O)C2CCCCC2)cc1 | 0 | 0 | 4 | -3
Cc1ccc(CSC2=NCCN2C(=O)c2ccco2)cc1 | 95* | 5 | -10 | 0
O=C(Nc1ccc(NC(=O)c2ccco2)cc1)c1ccco1 | -14 | 0 | -2 | -3
CCCN(C(=O)CSc1nnnn1C)C1CCS(=O)(=O)C1 (stereo not given) | -9 | 0 | 2 | 4
Cc1ccc(-c2csc(NC(=O)CN3C(=O)CCC3=O)n2)cc1 | -5 | -1 | -8 | 3
Cc1cc(=O)oc2c(C)c(OC(=O)c3ccco3)ccc12 | x | 3 | 19 | 44
C=C(c1ccc2nc(NC(=O)OC)[nH]c2c1)c1cccs1 | x | x | x | -7
COc1ccc(NCc2nnc(SCC(=O)c3ccc(OC)cc3)o2)cc1 | 98* | 14 | 9 | -3
COc1cccc(N2CCN(c3c4c(nc5ncnn35)CCC4)CC2)c1 | 98* | 3 | -14 | -8
Cc1ccn2cc(-c3cccc(S(=O)(=O)N4CCCC4)c3)nc2c1 | 97* | 3 | 16 | -7
Oc1ccc(N2CCN(Cc3cc4c(cc3Br)OCCO4)CC2)cc1 | 92* | 2 | -14 | -5
CCOc1ccc(Oc2nc(Nc3ccc(C)cc3)nc(N(C)C)n2)nn1 | x | 3 | 8 | -11
O=C(Nc1ccccc1SC(=O)c1ccccc1)c1ccccc1 | x | x | x | -10
O=S(=O)(Nc1ccncc1Cl)c1cc(Cl)ccc1Cl | 1 | 1 | 8 | -6
COc1ccccc1Nc1c2ccccc2nc2ccccc12 | 99* | 3 | -24 | -15
O=C1CSC(c2ccccc2[N+](=O)[O-])N1c1ccc(O)cc1 (stereo not given) | -16 | 0 | 2 | -3
NS(=O)(=O)c1ccc(NC(=S)NC(=O)c2ccc(Br)o2)cc1 | -4 | 0 | 12 | -1
COc1cc(/C=C2/SC(=S)N(c3c(C)n(C)n(-c4ccccc4)c3=O)C2=O)ccc1O | 90* | 1 | 1 | -2
N#C/C(C(=O)NCCc1ccccc1)=C1/N=C(NC(=O)c2cccs2)c2ccccc21 | x | 5 | 14 | 2
CC(=O)NCCC(=O)Nc1nc(-c2ccc3ccccc3c2)cs1 | x | 0 | 6 | -3
SMILES | ALR H2O2 inh | NTR1 ag | UBC9 SUMO inh | H9c2 protect
Cc1ccc(S(=O)(=O)N2CCN(C(=O)c3ccc(-n4cncn4)c([N+](=O)[O-])c3)CC2)cc1C | -8 | 1 | x | 0
COc1ccc(C(=O)CSc2nnc3ccc(-c4ccccn4)nn23)cc1 | -1 | 4 | 24 | 0
Cc1cc(C)nc(Nc2n[nH]c(-c3ccc(N)cc3)n2)n1 | 99* | -1 | 8 | 0
COCCCn1c(=O)/c(=C/c2ccccc2OC(F)F)s/c1=C(\C#N)C(=O)NCCOC | x | x | x | 6
Cc1cn([C@H]2C[C@H](O)[C@@H](CNC(=O)[C@@H]3CCCN3Cc3ccccc3)O2)c(=O)[nH]c1=O | x | x | x | 9
CC(=O)Nc1ccc(OCC(O)Cn2nc(C)nc2C)cc1 (stereo not given) | -5 | -2 | 19 | 5
COCCCNC(=O)C(=O)NCC(c1ccco1)N1CCN(c2ccc(OC)cc2)CC1 (stereo not given) | 31 | 1 | 5 | 2
COc1cccc(N2CCN(c3ccc4nnc(CCC(=O)Nc5ncccc5C)n4n3)CC2)c1 | 99* | 1 | 7 | 33
COc1cccc(NC(=O)CN(C)CC(=O)Nc2ccccc2-c2ccccc2)c1 | -45 | 4 | 3 | 1
CCC(C)NC(=O)c1cc2c(=O)n3ccccc3nc2s1 (stereo not given) | -3 | 0 | 28 | 2
Cc1ccc(-n2c(-c3nn(C)cc3Cl)n[nH]c2=S)cc1 | 58 | -2 | -2 | -3
CCN(CC)c1ccc(NC(=O)COC(=O)CCC(=O)c2cccs2)cc1 | 99* | -1 | x | 2
CCOc1ccccc1OCC(=O)NNC(=O)Cn1cnc2c1c(=O)n(C)c(=O)n2C | 17 | -1 | -8 | -1
Clc1ccc(-c2nc3ncccn3c2Nc2ccc3c(c2)OCO3)cc1 | 0 | 3 | 1 | 3
Cc1cc(C)nc(NS(=O)(=O)c2ccc(NC(=O)CSc3nc4ccccc4[nH]3)cc2)n1 | 5 | 0 | 8 | 7
COc1cc(/C=C/C(=O)OCC(=O)N2CCC(C)CC2)ccc1O | 99* | -1 | x | -1
CSc1nnc2n(-c3ccccc3)c(=O)c3c4c(sc3n12)CCC4 | 2 | 5 | 7 | 12
Nc1cc(-c2ccccc2)nn1S(=O)(=O)c1ccc(Br)cc1 | 99* | 8 | 0 | -26
CC(C)C1Cc2c(sc3c2c(=O)n(-c2ccccc2)c2n[nH]c(=S)n32)CO1 (stereo not given) | 94* | 2 | 10 | -4
COc1ccc(-c2nc(CS(=O)(=O)CC(=O)NCCc3cc(OC)ccc3OC)c(C)o2)cc1 | 99* | 2 | 12 | -2
COc1ccc(-c2cc(NC(C)=O)c3ncc(-c4cccc(C(C)=O)c4)n3c2)cc1OC | x | x | x | 111*
Cc1ccc(NC(=O)CSc2ccc3c(c2)OCCO3)nc1 | 98* | -1 | x | -4
COc1cc(C2C(C#N)=C(N)N(N(C)C)C3=C2C(=O)CCC3)cc(OC)c1OC (stereo not given) | -8 | 0 | 5 | -3
COc1cc(/C=C(/NC(=O)c2ccccc2)C(=O)Nc2ccccc2)c([N+](=O)[O-])cc1OC | -8 | 0 | 5 | 4
COc1cc(NC(=O)c2c(OC)cccc2OC)ccc1NC(=O)c1cc2ccccc2o1 | -1 | 0 | 3 | 54*
SMILES | ALR H2O2 inh | NTR1 ag | UBC9 SUMO inh | H9c2 protect
CCOC(=O)c1ccc(NC(=O)C2CCCN(S(=O)(=O)c3cnc[nH]3)C2)cc1 (stereo not given) | 95* | 1 | -1 | -2
COc1cc(/C=C2\SC(=S)N(NC(=O)c3ccncc3)C2=O)ccc1O | 99* | 1 | -2 | 5
CC1CCCCN1c1ccc(N)cc1C(N)=O (stereo not given) | 94* | 1 | 0 | 0
CC(=O)N1CCN(CC(=O)Nc2ccc(Cl)c(S(=O)(=O)N(C)C)c2)CC1 | -7 | -2 | -19 | 7
CCn1c(CNC(C)=O)nnc1SCC(=O)c1ccc(Br)cc1 | 96* | 0 | 18 | 6
CCN(CC)c1ccc(CNc2nc3ccccc3n2CCN2CCOCC2)cc1 | 98* | 3 | 17 | -15
Cc1oc(-c2ccccc2F)nc1CS(=O)CC(=O)NC1CCCC1 (stereo not given) | 99* | 1 | -6 | 12
Cc1ccc(C(C(=O)NCc2ccccc2)N(Cc2ccco2)C(=O)c2snc(C(N)=O)c2N)o1 (stereo not given) | 4 | 0 | 0 | 61*
